Sampled rows, rich in hits. Any-hit rate of the full collection: about 1.1%.
KCNH2 3.1 inh = blocks the human KCNH2 3.1 channel isoform; U2OS KCNH2 3.1, thallium flux FluxOr; stronger effect = lower value; activity change, % (tested at about 1.8 µM); 340,000 tested, 0.95% active; AID 720553;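 active means maximum activity change below -70%; inconclusive means maximum activity change from -70% to -50%; inactive means maximum activity change above -50%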;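 further: thallium influx rate constant from kinetic fluorescence after stimulation buffer; on the % scale 0 is the no-effect control and ±100 the full control effect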
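FluxOr-based Tl+ influx in U2OS cells transduced with KCNH2 3.1 virus; rate constants normalized to DMSO controls.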
MLL CXXC-DNA inh = blocks binding of human MLL CXXC domain to DNA. Potency, µM (highest dose often 115 µM), for inactives: at the highest dose activity change, negative = inhibition, hits mostly inhibitors. 290,000 tested, 0.037% active. MLL-CXXC / FITC-HOXA9 DNA fluorescence polarization; active means well fitted inhibition curve with a large enough effect in the polarisation, with a control signal flat, not every such curve was filed as active; inconclusive means small, poorly fitted or top-dose-only effect, or effect the other way, or a change in a side signal; inactive means no such curve, though single readings can be large or run the other way; the % refers to the polarisation; further: potency means the concentration at half of the fitted maximal effect
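Purified MLL-CXXC (added from a 7 uM solution) was preincubated 5 min at ambient with pinned compounds in 50 mM Tris-HCl pH 7.5, 50 mM NaCl, 1 mM DTT, 0.05% BSA. Fluorescein-labeled HOX-A9 DNA (50 nM solution) followed, 30 min, then polarization read.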
Menin-MLL TR inh = inhibitors of human menin-MLL interaction, mutant MLL peptide; Potency, µM (series often up to 61.6 µM), inactives show at the highest dose FP activity change, negative = inhibition, actives largely listed as inhibitors; Menin + Texas Red MLL mutant peptide, fluorescence polarization; AID 1768; O00255; 270,000 tested, 0.23% active; active means well fitted inhibition curve with a large enough effect in the polarisation, with a control signal flat, not every such curve was filed as active; inconclusive means small, poorly fitted or top-dose-only effect, or effect the other way, or a change in a side signal; inactive means no such curve, though single readings can be large or run the other way; the % refers to the polarisation; further: potency means the concentration at half of the fitted maximal effect; % of control where 0% means no effect
Target sequence (O00255 whole entry, looked up): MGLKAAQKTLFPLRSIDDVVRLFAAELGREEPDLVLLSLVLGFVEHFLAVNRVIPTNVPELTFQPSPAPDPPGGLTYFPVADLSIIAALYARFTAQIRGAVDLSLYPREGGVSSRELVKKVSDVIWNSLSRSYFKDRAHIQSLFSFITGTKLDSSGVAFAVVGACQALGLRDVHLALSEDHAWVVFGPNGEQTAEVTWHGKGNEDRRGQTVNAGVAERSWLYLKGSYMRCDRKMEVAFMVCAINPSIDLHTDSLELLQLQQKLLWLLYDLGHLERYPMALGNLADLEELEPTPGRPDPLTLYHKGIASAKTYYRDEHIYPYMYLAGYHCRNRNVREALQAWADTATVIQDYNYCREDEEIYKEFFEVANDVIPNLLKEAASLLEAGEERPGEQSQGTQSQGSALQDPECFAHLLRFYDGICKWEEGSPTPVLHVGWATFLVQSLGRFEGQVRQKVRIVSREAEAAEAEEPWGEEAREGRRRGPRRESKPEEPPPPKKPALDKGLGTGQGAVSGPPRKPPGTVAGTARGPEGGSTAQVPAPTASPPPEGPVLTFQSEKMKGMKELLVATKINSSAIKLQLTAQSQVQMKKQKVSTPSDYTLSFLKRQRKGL
hERG WT inh = blocks the wildtype human KCNH2 potassium channel | 340,000 tested, 0.37% active | activity change, % at 1.84 µM | U2OS, BacMam KCNH2, thallium flux FluxOr; stronger effect = lower value | AID 720551;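 active means maximum activity change below -70%; inconclusive means maximum activity change between -70% and -50%; inactive means maximum activity change above -50%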; further: on the % scale 0 is the no-effect control and ±100 the full control effect
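U2OS cells were transduced with wild-type KCNH2 virus (2.03 x 10^8 / mL) for 4 h at room temperature, then cultured overnight at 37 C. Thallium flux was read with FluxOr dye. Rate constants were normalized to DMSO controls.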
Menin MLL FP FL = menin-MLL binding inhibition, fluorescein peptide; Fluorescence polarization, fluorescein-MLL peptide displacement from menin; FP activity change, % at 61.4 µM; 290,000 tested, under 10 active; active means well fitted curve in the direction sought with a large enough effect in the polarisation, not every such curve was filed as active; inconclusive means small, poorly fitted or top-dose-only effect, or effect the other way, or a change in a side signal; inactive means no such curve, though single readings can be large or run the other way; the % refers to the polarisation; further: % of control where 0% means no effect
Numbers without * were called inactive; u = inconclusive; x = no result shown; [ ] = remark or other dose.

SMILES	KCNH2 3.1 inh	MLL CXXC-DNA inh	Menin-MLL TR inh	hERG WT inh	Menin MLL FP FL
COc1ccc2nc(C)cc(N/N=C/c3cccc(OC)c3O)c2c1	-7	u	-29%	0	-15
O=C(/C=C/c1ccco1)Nc1cccc(S(=O)(=O)N2CCOCC2)c1	7	-4%	2%	-107*	1
CCOc1ccc(N(CC(=O)NCc2ccc(OC)cc2)S(C)(=O)=O)cc1	-77*	2%	8%	0	0
O=[N+]([O-])c1ccc(OCCN2CCNCC2)cc1	-74*	-5%	-28%	-38	-4
CCOc1ccccc1CN1CCNC(=O)C1CC(=O)N(C)C1CCOCC1 (stereo not drawn)	-16	8%	x	1	x
Cn1c(N)c(C(=O)COC(=O)c2ccccc2C(F)(F)F)c(=O)n(C)c1=O	-93*	x	x	-3	x
O=C(CCSC1=NCCCN1)c1ccc(F)cc1	x	x	x	17	x
CC12CCC(C(=O)CC1=O)C2(C)C (stereo not drawn)	19	x	x	9	x
OCC1(Cc2ccc(Cl)cc2)CCN(CC2CC=CCC2)CC1 (stereo not drawn)	-72*	-3%	-11%	36	3
CCN(CC1CCCN(CCc2cccc(F)c2)C1)C(=O)c1ccc(CSC)o1 (stereo not drawn)	-84*	-1%	-18%	-49	9
Cc1ccc(N(CC(O)CN2CCCCC2)S(=O)(=O)c2ccc(C)cc2)cc1 (stereo not drawn)	-99*	9%	-18%	-7	-1
Cc1ccc(C(CNS(=O)(=O)c2cc(F)ccc2F)N2CCN(C)CC2)cc1 (stereo not drawn)	-6	x	x	26	x
O=C(c1ccc(-c2cccc(Cl)c2)o1)N1CCN(c2ccc([N+](=O)[O-])cc2)CC1	-101*	3%	-5%	u	7
O=C(c1ccccc1Cl)N(Cc1ccc(Br)cc1)N1C(=O)CCCC1=O	0	-4%	-5%	5	0
CSc1ccccc1-c1nc(-c2ccncc2)no1	5	-12%	1%	-18	9
C[C@H](CO)N1C[C@H](C)[C@@H](CN(C)Cc2ccc3c(c2)OCO3)Oc2c(NC(=O)C3CCCCC3)cccc2C1=O	-96*	x	x	-4	x
CCOc1ccc(/C=N/n2c(SC)nnc(C(C)(C)C)c2=O)cc1	-3	-1%	-30%	-80*	-2
CCN(CC(=O)Nc1c(F)cccc1F)C(=O)c1cccn1C	-27	x	x	10	x
O=C(Cc1ccccc1)Nc1ccccc1C(=O)Nc1ccccc1	-123*	-6%	10%	6	5
COc1ccc(NC(=O)CSc2ccc3nnc(CCNC(=O)c4ccccc4)n3n2)cc1OC	11	-11%	x	17	x
COc1ccc(S(=O)(=O)N2CCC(C(=O)NCCC(=O)NCc3ccncc3)CC2)cc1	6	31%	x	1	x
OC1OC[C@H](O)[C@@H](O)[C@@H]1O (stereo partly drawn)	x	x	0%	x	2
COc1ccc(F)cc1S(=O)(=O)NCC1CCCO1 (stereo not drawn)	-1	-5%	18%	-12	6
CO[C@@H]1COC(=O)CC=C[C@@H](C)[C@@H]2C=C[C@H](O)[C@@H](COC(=O)[C@H](C)NC(=O)CC=C[C@H]1C)O2	x	x	-17%[11.7 µM]	x	-5[11.7 µM]
Cc1ccc(/C=C(\NC(=O)c2ccc(C)cc2)C(=O)NCCCn2ccnc2)cc1	-95*	-1%	-17%	-94*	-8
CCC(CC)NC(=O)Nc1ccccc1C	-2	8%	10%	-3	-1
Cc1ccc(CN2CCN(C(=O)C3CCCO3)CC2)cc1 (stereo not drawn)	-5	-1%	0%	-3	-1
COc1ccc(CCc2nnc(CCC(=O)N(C)Cc3ccncc3C)o2)cc1	-72*	21%	-14%	1	0
CCOc1ccc2[nH]c(=O)c(CN(CCO)C(=O)CC)cc2c1	-7	-2%	28%	2	1
CN(C)c1ccc(-c2nnn(Cc3ccccc3Br)n2)cc1	-93*	-10%	19%	-31	2
